Out of some 53,000 sequences screened, about 3,700 (7%) were called active. Shown is part of a subset that was picked to be rich in actives. Values without a mark were called inactive.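 Rule for the calls: active = gene knockdowns whose robust z-score for IL-1 alpha signal is at least 2 or at most -2, so actives lie on both sides; inactive = the rest.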
experiment: Components of the Cytosolic LPS Sensing Pathway: Gene Identification via Genome-wide siRNA Screen; settings: RAW264.7 macrophages, IL-1a HTRF, actives lie on both sides, screened at 100 nM (by protocol), cells primed 5 h with Pam3CSK4 first;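 note: robust z of the log signal after scaling to non-targeting control siRNA wells of the plate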
Summary of the method: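 Using IL-1a HTRF as read-out, the screen measured release from RAW264.7 cells after 48h siRNA knockdown (100 nM), 5 h Pam3CSK4 priming and 24 h cytosolic LipidA. Values were expressed relative to negative-control wells as robust z-scores.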

| Sequence | z-score |
| --- | --- |
| CGUAGAGAUCAGUUCAAUGTT against Clock | -1.36 |
| GGAAAAUCAUGGGAGCCUUTT against Lpo | -0.435 |
| CCCUAUGAGCAAAUCACAUTT against Ppp3cc | -0.499 |
| GGAAUUUUCUGGAAAUCCATT against Tctn2 | -0.111 |
| GGAGCUCCUGUACGACUAUTT against Kmt5a | -1.66 |
| GGAAUGGUCCCUCCAAUGATT against Prpf40b | 2.38 (active) |
| CGUGGUAGUGAAAAUUGAGTT against Xbp1 | 0.282 |
| GCAGACUCAUGCACUUGAATT against Olfr1165-ps | -0.321 |
| GCUCACUCUUUCCAACUAUTT against Ubox5 | 0.465 |
| GGGUGAUUUCUAUUCACUATT against Pam | -0.633 |
| GGACCACUUGUAGUAUUUGTT against Map7d1 | 0.593 |
| CCCAGAGCCAGGUUCAAACTT against AY702103 | 0.78 |
| GGGCCAAGAAAACCUACACTT against Cyp11b2 | 2.63 (active) |
| GGAAUGAGCUGAAUGCAAATT against Psmc5 | -2.08 (active) |
| GCCGAUGAUACCAAACCGATT against Oser1 | 0.151 |
| CCUGUCGUUUAACCCUGUCTT against Fis1 | -0.96 |
| GGACCUGAAACACGCCAAUTT against Cdk18 | -0.35 |
| GCGAUAAGCAGAAUGGCAGTT against 8030462N17Rik | -0.9 |
| CCUUCUUCUUACUGAUAAUTT against Olfr1276 | -0.471 |
| GGAAAAUAGGGCGACAAAUTT against Tdrd7 | 0.673 |
| GCAAUAGCAUACCUACCAUTT against Desi2 | -0.228 |
| GCUAGCCAGUGCAUUCACATT against Srp68 | -2.96 (active) |

| Sequence | z-score |
| --- | --- |
| GGGAAAAAAAAAAAUCACCTT against Syne3 | -0.254 |
| GUUCCCUGCCUGGCAGAAUTT against Foxd2 | 3.8 (active) |
| CGAUGUUACUAUAGGAUCUTT against A730036I17Rik | 0.33 |
| CCGGGAAAGAACUCCUAAGTT against Wnt8b | 0.0331 |
| GGCGGUAACCACUUUCACGTT against Mycn | -0.567 |
| GGACGAUCAUGACAAGAUGTT against Psmb2 | -2.35 (active) |
| GCUCUAUAGUGACCAAUGUTT against Gcgr | -0.072 |
| GGUAUGUCCUCUGGUCAAUTT against Bpifa1 | 0.282 |
| GGUCCUACUUACUACUGCCTT against Fam83h | 0.265 |
| GGUACAAUGGCACUGUCACTT against Chrna5 | -1.29 |
| GCGAGAUUCUUAAAGAAAUTT against Brdt | 0.645 |
| GGCCAAGAUUAGAUUGCUUTT against Senp2 | 2.57 (active) |
| GGUUGAUAAAGGAGCCAUCTT against Mcts1 | 1.02 |
| GCCCUGGAUCAUUGAGUGATT against Atp2b1 | 0.749 |
| GAAAUAGAGAUGCCUCUCUTT against Olfr1161 | 2.52 (active) |
| CCCUAUUGUCAAUAUUCUATT against Nr1h5 | 0.492 |
| GAGUGAGAAAGCCAGAGACTT against Acaa1a | 0.188 |
| GGAAGAUGAAGAGUCAGAGTT against Setd1b | -2.52 (active) |
| GGUUCAAGGAUGAAUUAGATT against Trappc6b | -2.03 (active) |
| GCAGCCAUACAGCUUAUAUTT against Cyb561d2 | 0.382 |
| CCGACGGAUAGCUUGGAUGTT against Fgb | -0.214 |
| GGCUGAAAUAAAACAAGAATT against Use1 | -0.778 |

| Sequence | z-score |
| --- | --- |
| GGGAUUGGUUAUUUUACAUTT against Trmt12 | -0.578 |
| GCUUUGAUUUAUGAGGUCATT against Ttc30a1 | 0.251 |
| GGAAGUAACAUGCUUCUAGTT against Ccdc42 | 0.75 |
| GCCCAGUACUCCGCUUACATT against Bhlhe23 | -2.03 (active) |
| GGAAGCUGUGCUGAAUGGUTT against Atp5l | 0.387 |
| GGACUUUAUUGAAAAUCUGTT against Zfp365 | 0.593 |
| GGAUCUCAGAUUUACUGUCTT against Dedd2 | 0.484 |
| GGGAAAGAUAAGCUCAAGGTT against Sh2d2a | 1.32 |
| GGAAUGGAACACAAAUAGCTT against Kdelr2 | 0.191 |
| GGAAGUGGCGAGGUUCUAUTT against Folr1 | 0.782 |
| CGUGGAAGACAUACAACCCTT against Tmem181a | 3.03 (active) |
| GCGGGAACUUAAAGUUUACTT against Yars | 3.18 (active) |
| CGAGUAUUUUGAAAUCCUGTT against Cdcp3 | 0.406 |
| CCCGUCCCAUCCAUUAUUUTT against Zfp787 | -1.19 |
| CCUUAGUAACAGCACUAGCTT against Lrfn2 | -0.228 |
| CCAGAUGUCGGCAGAUAACTT against Pold4 | 0.446 |
| GGGUACGUGAAGAAACUUCTT against Meig1 | -2.23 (active) |
| GCAUAUGCUUUUACAACACTT against Zfp280c | 0.252 |
| CCUCAUUCAGAGUAUAUAGTT against Vwa3a | -0.469 |
| GGAAACCCAAUAUCAAACUTT against Rnf138 | 0.252 |
| CGGUGAUCAAAGAUAAGAATT against Zkscan5 | -0.936 |
| GGUGUACCCAGUACUGCCATT against Cdk2 | 0.57 |

| Sequence | z-score |
| --- | --- |
| GGAUUUUCAAAGAGGACACTT against Cdca7l | 0.735 |
| GGUGAGAUAGGUCUAGUUGTT against Col10a1 | -0.273 |
| CCCUCCAGAAAAACAGUUUTT against Znrd2 | 0.284 |
| GGAAAUCUACGAUUUCUAATT against Cyria | 2.55 (active) |
| GGUGAGACUAUAAAGAUAATT against Piwil4 | 0.841 |
| CCCUGGCCAAACAUAGUGGTT against Efcab12 | 0.278 |
| GGUGCUGGUUUUUAAGAAATT against Hsbp1 | 1.84 |
| GGAACAGGUGAUCCGCUACTT against Lzts2 | 1.26 |
| GGGAAGUUUCUUGAAGCACTT against Rfxank | 0.103 |
| GGUUUUAAAGCAUCUUCGUTT against Pard6g | -0.284 |
| GCCAUCCUUGUGCUAAGAGTT against Ifna4 | -0.604 |
| GGGAGAGAACGUGUUCUUCTT against P2rx6 | -0.477 |
| CCCUUGCUACAAUGAUGCCTT against Mfge8 | 2.56 (active) |
| GGAGAUCACCUACGACAUGTT against Lgals8 | 0.446 |
| GGACUUAUCUCAUCCAAGATT against Gm9946 | 0.39 |
| GGCAAUGGAGAGAGAGAUGTT against Patl1 | -2.36 (active) |
| GGUUCAUGGGUUUUAAGUGTT against Eif1 | 2.25 (active) |
| GGAAGAAUGUAAGUAUACCTT against Zscan12 | 1.68 |
| GGAGUCCCAGGACAUGAAATT against Pou5f1 | 0.333 |
| GGUUAGCCUACUCUCUAAUTT against Tomm22 | 0.501 |
| GGAAAUUCGUGCAUGAAGATT against Sgsm2 | -1.31 |
| GGGAAUUCUCCUGUUUGCUTT against Plp2 | -2.22 (active) |

| Sequence | z-score |
| --- | --- |
| GCUGUUCCUCUUUCUUUCUTT against Olfr522 | 0.315 |
| GGAGAACAAGGCAAAAGAATT against Mindy4 | -0.945 |
| CCAAUACUACAUAAUGUCUTT against Abcc12 | -0.354 |
| GCUUUAAAUAGAGACUAUCTT against Sox30 | 1.15 |
| GGCAUUGGUUCCUACAAGATT against Gm773 | -0.118 |
| GCUAGAGGAUGGCUGAGCUTT against Poll | -0.581 |
| GGAGAUUGUGGAAAUGCUUTT against Skiv2l | 0.459 |
| GGCUCUGUUGAAUGCAACGTT against Slc39a6 | -2.15 (active) |
| GGACAGUGCCACUUAAACCTT against Tbxa2r | -1 |
| GCUCACCUGAGUCAAUGAUTT against Nr5a2 | -2.25 (active) |
| GCUAUUAAUAUCCUGGUCCTT against Slc7a2 | -0.543 |
| GCCUCAUCGUAUAUAAAAUTT against Atp5mpl | -1.64 |
| GGAAGAAUUCUCAAAGAAUTT against Scyl3 | -0.343 |
| GGAACAAAGACAUUGCUUUTT against Sf3a3 | -2.77 (active) |
| GGAUAUUAUGUCUUUGCUATT against Ints2 | 0.499 |
| GCAAUGUGAGAAUUUUAACTT against Psg26 | 2.03 (active) |
| CCUUUGUCCGGUCCAUUCCTT against Hk1 | -0.654 |
| CGCAGUCAAAUUUGAAAGUTT against Car5b | 0.775 |
| GGAUAAAGUCACCUUCAUCTT against Itgam | 1.86 |
| GCCUGUUCUAUGUUACUGGTT against Olfr320 | -1.99 |

Source: PubChem BioAssay AID1508600 (Functional Genomics Laboratory (NCATS/FGL), 2020)
